Measles CPE = protection of cells from measles virus. actives 1.5% (n = 140,000). Measles virus-infected cells, CPE protection, absorbance. AID 841. protection (pct of control), % at 4 µM; in the data active = protection mostly above about 24%, no sharp cut-off; inactive = mostly below about 26%
CYP2C19 inh = blocks human cytochrome P450 2C19; P33261; CYP2C19 Supersomes, luciferin-H EGE luminescence, 30 min; inhibition, % at 5 µM; actives 21% (n = 96,000);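 active = CYP2C19 inhibition above a set limit at 5 µM in the primary screen, cut at about 50% in these data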
CYP2C19 activ = increases human CYP2C19 enzyme activity. P33261. recombinant CYP2C19, luciferin-H EGE luminescence; hits give high values; 0 = fully inhibited enzyme, 1 = untreated enzyme. activation factor at 5 µM. 96,000 tested, under 10 active. AID 1025;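 active = activation factor of at least 2 at 5 µM in the primary screen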
CYP2C9 inh = blocks human cytochrome P450 2C9. AID 777. CYP2C9 Supersomes, luciferin-H conversion, luminescence. actives 20% (n = 96,000). inhibition, % at 5 µM;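 active = blocking of liver enzyme CYP2C9 beyond about 50% at 5 µM, limit read from the data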
Target sequence (P11712 whole entry, looked up): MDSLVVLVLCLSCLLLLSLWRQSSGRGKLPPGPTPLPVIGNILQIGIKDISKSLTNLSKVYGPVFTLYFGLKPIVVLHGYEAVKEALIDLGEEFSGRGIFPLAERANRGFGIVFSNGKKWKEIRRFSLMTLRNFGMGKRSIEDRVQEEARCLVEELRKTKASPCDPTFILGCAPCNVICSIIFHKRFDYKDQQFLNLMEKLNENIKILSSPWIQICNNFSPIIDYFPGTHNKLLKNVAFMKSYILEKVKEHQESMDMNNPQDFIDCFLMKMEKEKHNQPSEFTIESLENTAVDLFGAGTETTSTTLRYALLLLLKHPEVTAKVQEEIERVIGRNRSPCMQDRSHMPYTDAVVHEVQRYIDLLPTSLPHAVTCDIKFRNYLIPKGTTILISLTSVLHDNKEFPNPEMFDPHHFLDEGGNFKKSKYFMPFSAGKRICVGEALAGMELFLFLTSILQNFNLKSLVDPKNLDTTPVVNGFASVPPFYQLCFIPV
CYP2C9 activ = increases human cytochrome P450 2C9 activity | P11712 | recombinant CYP2C9, luciferin-H conversion, luminescence; hits give high values; factor 1 = untreated enzyme, 0 = blocked | activation factor at 5 µM | actives 1.4% (n = 96,000);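 active = activation factor of 2 or more for CYP2C9 at a 5 µM dose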
Each line names hits and unclear results; the compound was inactive in the other large screens. Sampled rows, rich in hits. Any-hit rate of the full collection: about 22%.

S=C1COC(c2ccccc2)N1c1ccccc1 (stereo not drawn)	none (no result: CYP2C19 inh, CYP2C19 activ, CYP2C9 inh, CYP2C9 activ)
O=C(CSc1nnc(-c2cccs2)o1)N1CCCc2ccccc21	CYP2C19 inh 77
O=C(c1cn(-c2ccccc2)nc1-c1cccs1)N1CCN(c2ccccn2)CC1	CYP2C19 inh 96, CYP2C9 inh 100
Cc1ccccc1C(=O)c1cccn1CC(=O)NCc1ccc2c(c1)OCO2	CYP2C19 inh 62, CYP2C9 inh 74
N#Cc1c(-c2ccc3c(c2)OCO3)ccn2nc(-c3cccc(C(F)(F)F)c3)nc12	none
CN(Cc1ccccc1)C(=O)c1cccc(N2C(=O)NC3CC2(C)Oc2ccccc23)c1 (stereo not drawn)	none
COC(=O)CNC(=O)Cc1c(F)cccc1Cl	none
O=S(Cc1cc(Oc2ccccc2)nc(-c2ccccc2)n1)c1ccccc1 (stereo not drawn)	CYP2C19 inh 84, CYP2C9 inh 78
CSCCC1C(C#N)=C(N)Oc2n[nH]c(-c3cccs3)c21 (stereo not drawn)	CYP2C9 inh 55
CC(C)CC(=O)NC(c1ccccc1Cl)c1c(O)ccc2ccccc12 (stereo not drawn)	none (no result: CYP2C19 inh, CYP2C19 activ, CYP2C9 inh, CYP2C9 activ)
O=C(CC(c1ccccc1)c1ccccc1)OCn1nnc2ccccc2c1=O	CYP2C19 inh 85, CYP2C9 inh 95
Cc1ccc(C)c2[nH]c(=O)c(CN(CC3CCCO3)C(=O)NC3CCCCC3)cc12 (stereo not drawn)	CYP2C9 inh 72
Cc1ccc(S(=O)(=O)CCC(=O)O)cc1C	none (no result: CYP2C19 inh, CYP2C19 activ, CYP2C9 inh, CYP2C9 activ)
CN(C)c1nn(C(=O)Nc2cccc(C(F)(F)F)c2)cc1-c1ccccc1	none
COC(=O)c1ccccc1NC(=O)CSc1nnc(CNS(=O)(=O)c2ccc(C)cc2)n1C	CYP2C19 inh 52, CYP2C9 inh 94
O=C(c1ccc2c(c1)OCO2)N(c1ccc(Cl)cc1)C1C=CS(=O)(=O)C1 (stereo not drawn)	CYP2C19 inh 69.5
CC(Sc1nnc2c(n1)C1(C)CCC2C1(C)C)C(=O)Nc1ccccc1 (stereo not drawn)	none
Cc1ccccc1Nc1nnc(SCc2cc([N+](=O)[O-])cc3c2OCOC3)s1	CYP2C19 inh 100, CYP2C9 inh 62
CC1=C(C(=O)Nc2ccccc2)C(c2ccco2)C(C#N)=C(SCc2ccccc2)N1 (stereo not drawn)	CYP2C19 inh 97, CYP2C9 inh 96
CCOC(=O)c1cccc(NC(=O)CSc2nnc(CNc3ccc(C)cc3)n2CC)c1	CYP2C19 inh 66, CYP2C9 inh 70
O=C(c1cc2n(n1)C(C(F)(F)F)CC(c1ccc(F)cc1)N2)N1CCCC1 (stereo not drawn)	none
CN1CCN(CCN2CCn3c2nc2ccccc23)CC1	none
COc1ccc(S(=O)(=O)N(C)CC(=O)NCCC2=CCCCC2)cc1OC	CYP2C19 inh 81.5
COC(=O)C1=C(C)N=C2SCCC(=O)N2C1c1cccs1 (stereo not drawn)	none
COC(=O)CSc1nc(C)cc(Oc2ccccc2)n1	CYP2C19 inh 86.3
CCOc1ccc(S(=O)(=O)Nc2cccc(C(=O)N3CCN(c4ccc(OC)cc4)CC3)c2)cc1	Measles CPE 84, CYP2C19 inh 62, CYP2C9 inh 60
COc1ccc(CN(CCCN2CCOCC2)S(=O)(=O)N(C)C)cc1OC	none
Cn1c2ccccc2n2c(=O)c(Cl)c(-c3ccccc3)c(C#N)c12	none (no result: CYP2C19 inh, CYP2C19 activ, CYP2C9 inh, CYP2C9 activ)
CON1C(=O)CN(C(C)=O)C1c1ccc(Cl)cc1Cl (stereo not drawn)	CYP2C19 inh 54
O=C(COc1ccc(F)cc1)Nc1ccc(-n2cnnn2)cc1	CYP2C19 inh 76
Cc1ccccc1-c1nc(CS(=O)(=O)CC(=O)NCc2ccc3c(c2)OCO3)c(C)o1	none
CC(=O)N(Cc1cc(=O)[nH]c2ccccc12)c1ccc(C)cc1	CYP2C19 inh 51, CYP2C9 inh 64
C/C=C/Cn1c(SCCCc2ccccc2)nc2c1c(=O)[nH]c(=O)n2C	CYP2C19 inh 58.5, CYP2C9 inh 77.3
COc1ccc(NC(=O)CN2CCN(S(=O)(=O)c3ccc(C(C)C)cc3)CC2)cc1OC	none
Cc1ccccc1NC(=O)NCCc1nc2ccccc2[nH]1	CYP2C19 inh 60
CCOC(=O)C1=C(C)N=c2s/c(=C\c3ccc(OC(C)=O)cc3)c(=O)n2C1/C=C/c1ccccc1 (stereo not drawn)	none (no result: CYP2C19 inh, CYP2C19 activ, CYP2C9 inh, CYP2C9 activ)
CCc1ccc(NC(=S)N(CCN2CCCCC2)Cc2ccco2)cc1	none (no result: CYP2C19 inh, CYP2C19 activ, CYP2C9 inh, CYP2C9 activ)
CCCNC(=O)CS(=O)Cc1nc(-c2cccc(OC)c2)oc1C (stereo not drawn)	none
O/C(=C\Sc1nnc(Cc2ccccc2)o1)c1ccc(F)cc1	CYP2C9 inh 96
CCCCCn1c(SCC#N)nc2cc(C(=O)NCC3CCCO3)ccc2c1=O (stereo not drawn)	none
O=C(CCCSc1nc2ccccc2s1)NC1=NCCS1	CYP2C19 inh 83
CCCCCCC(=O)N/N=C/Cc1ccccc1	none
O=C(O)C1CCCCN1S(=O)(=O)c1ccccc1 (stereo not drawn)	none
COc1ccc(NC(=O)C23CC4CC(C2)CC(n2cnc(Br)n2)(C4)C3)c(OC)c1	none
CC1=C(C(=O)Nc2ccccc2)C(c2ccco2)C(C#N)=C(SCC(=O)OC(C)C)N1 (stereo not drawn)	none
C#CC(C)(C)NC(=O)c1ccccc1OC	CYP2C9 activ 2.4
c1ccc(-c2noc(-c3cccc4ccccc34)n2)cc1	none
CCCCCCCC(=O)NC(Nc1ccc(S(N)(=O)=O)cc1)C(Cl)(Cl)Cl (stereo not drawn)	CYP2C9 inh 77
Cc1cc(C)nc(N2CCC(C(=O)Nc3cccc(C(F)(F)F)c3)CC2)n1	none
O=C(CN(c1ccc(F)cc1)S(=O)(=O)c1ccc2c(c1)OCCO2)NCc1ccncc1	CYP2C19 inh 89.8, CYP2C9 inh 73.2
CCOC(=O)Nc1ccc2c(c1)Nc1ccccc1S2	none
O=C(Cc1csc(N2CCOCC2)n1)N/N=C/c1ccc(F)cc1	none
Brc1cccc(OCCn2ccnc2)c1	CYP2C19 inh 93, CYP2C9 inh 64
CCc1cccc(CC)c1NC(=O)COC(=O)CCc1cc(OC)c(OC)c(OC)c1	none (no result: CYP2C19 inh, CYP2C19 activ, CYP2C9 inh, CYP2C9 activ)
CCc1ccc(N2C(=O)c3sc4nnc(-c5ccccc5)c(=O)n4c3C2=O)cc1	CYP2C9 inh 63.6
COc1ccc(OC)c(NC(=O)c2cnc(Nc3ccccc3OC)c3ccccc23)c1	none (no result: CYP2C19 inh, CYP2C19 activ, CYP2C9 inh, CYP2C9 activ)
COc1ccc(NC(=O)CSc2nc(C)c3c(c2C#N)CCCC3)cc1	none
COCCOC(=O)c1c(C)nc(SCC(=O)Nc2ccc(OC)cc2)c(C#N)c1-c1ccco1	CYP2C9 inh 54
COc1cc2c(cc1NS(=O)(=O)N1CCCC1)oc1ccccc12	CYP2C19 inh 82, CYP2C9 activ 2
COc1ccc(-c2[nH]c(-c3ccc(SC)cc3)nc2SCC(=O)Nc2nccs2)cc1	none (no result: CYP2C19 inh, CYP2C19 activ, CYP2C9 inh, CYP2C9 activ)
CC(Oc1ccc(Cl)cc1Cl)C(=O)NCc1ccncc1 (stereo not drawn)	CYP2C19 inh 100, CYP2C9 inh 98
